NR2F2 inh – inhibitors of human COUP-TFII (NR2F2) | inhibition, % at 8.6 µM | HEK293T NGFI-A luciferase reporter, luminescence | actives 0.7% (n = 370,000);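 active = inhibition above a per-plate cutoff, mean inhibition of test wells between control levels plus 3 SD, cut at about 38% in these data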;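 note: cells cotransfected with COUP-TFII expression vector driving the NGFI-A reporter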
Jurkat NFkB inh – lowers PMA/ionomycin-induced NF-kB signal in Jurkat cells. PMA/ionomycin-induced NF-kB luciferase reporter, luminescence. inhibition, % at 4 µM. actives 0.53% (n = 330,000). AID 435003; in the data active = inhibition above about 50%
GalR3 antagonist – antagonists of human GalR3; HEK293 GalR3-CNG cAMP membrane potential fluorescence; galR3 body fused to GalR1 C-terminus; inhibition, % at 3 µM; actives 0.44% (n = 360,000); AID 651719;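 active = inhibition above the screen-wide average plus 3 SD, cut at about 13% in these data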;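 note: forskolin and galanin both at EC90 stimulate the cells; cAMP rise reported by CNG channel membrane potential dye signal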
Target sequence (O60755 1-299 limits assumed): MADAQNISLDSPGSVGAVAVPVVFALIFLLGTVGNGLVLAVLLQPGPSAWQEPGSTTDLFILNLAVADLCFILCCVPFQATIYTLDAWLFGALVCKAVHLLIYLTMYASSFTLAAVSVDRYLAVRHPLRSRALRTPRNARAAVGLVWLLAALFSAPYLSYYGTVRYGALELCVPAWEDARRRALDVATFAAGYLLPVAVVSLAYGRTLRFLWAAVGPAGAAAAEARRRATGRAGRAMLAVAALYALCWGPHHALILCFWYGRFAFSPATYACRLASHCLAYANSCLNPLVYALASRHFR
Gli-Sufu block – Gli-Sufu pathway antagonism; Sufu-KO-LIGHT fibroblasts, Gli luciferase reporter luminescence; inhibition, % at 5 µM; actives 0.74% (n = 340,000); AID 588413;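 active = inhibition above about 55%, limit read from the data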
697 NFkB inh – inhibitors of the PMA/ionomycin-induced NF-kB reporter in 697 B cells | 697 B-cell NF-kB luciferase reporter, 16 h | inhibition, % at 4 µM | actives 0.33% (n = 330,000); in the data active = inhibition above about 35%
697 NFkB conf – lowers PMA/ionomycin-induced NF-kB signal in 697 B cells | shares compounds with 697 NFkB inh | 697 B-cell NF-kB luciferase, 16 h | inhibition, % at 4 µM | actives 35% (n = 2,000); in the data active = inhibition mostly above about 28%, no sharp cut-off; inactive = mostly below about 22%
Of the large screens only hits and unclear results are named; the others gave an inactive call (follow-up assays come after a bar, where shown). This is a sample that favours compounds with a hit; in the whole collection about 2% have one here.

Clc1ccc(OCc2cc(-c3ccccc3)no2)c(Cl)c1	none | 697 NFkB conf inactive
COc1ccc(NC(=S)NCc2ccccc2)c(OC)c1	697 NFkB inh 43 | 697 NFkB conf 30
COc1cccc(CNC(=O)CCNC(=O)c2ccco2)c1	none
Cc1nnc2c3ccccc3c(-c3ccccc3)nn12	697 NFkB inh 43 | 697 NFkB conf 32
O=C(Nc1ccccc1C(=O)Nc1nnc(C(F)(F)F)s1)c1ccccc1	Gli-Sufu block 76, 697 NFkB inh 96 | 697 NFkB conf 94
CCCCOCCCNC(=O)C[C@H]1C[C@@]2(C(=O)OC)C(=C[C@H](C(C)C)O[C@@H]2C2CC2)N(Cc2ccc(Cl)cc2Cl)C1=O	none (no result: Jurkat NFkB inh, GalR3 antagonist, Gli-Sufu block, 697 NFkB inh)
Cn1c(=O)[nH]c(=O)c2c1nc(N1CCOCC1)n2CCSc1nnnn1-c1ccccc1	697 NFkB inh 38 | 697 NFkB conf inactive
COC(=O)[C@@]12CCCCC3=C1N(CCC3)C(=O)[C@H]2CC(=O)N1CCSCC1	none (no result: Jurkat NFkB inh, GalR3 antagonist, Gli-Sufu block, 697 NFkB inh)
CC(CSc1nnnn1-c1ccccc1)Cn1c(N2CCCC2)nc2c1c(=O)[nH]c(=O)n2C (stereo not given)	none
O=C1CCCc2ccccc2N1Cc1ccc(F)cc1	none
CCCCN1CN2Cc3ccc(C)cc3C2CS1(=O)=O (stereo not given)	none (no result: Jurkat NFkB inh, GalR3 antagonist, Gli-Sufu block, 697 NFkB inh)
COc1ccc(C2Nc3ccccc3C(=O)N2Cc2ccccc2)cc1COc1ccc(NC(C)=O)cc1 (stereo not given)	none (no result: Jurkat NFkB inh, GalR3 antagonist, Gli-Sufu block, 697 NFkB inh)
O=C1C=C[C@H]2CC[C@@H](O)[C@@H]1[C@@H]2Sc1ccccc1	none (no result: Jurkat NFkB inh, GalR3 antagonist, Gli-Sufu block, 697 NFkB inh)
Cn1nnnc1Sc1ncnc2scc(Br)c12	697 NFkB inh 37 | 697 NFkB conf 60
CCOc1ccc(Br)cc1CC(=O)O	none
COc1ccc(S[C@]2(C(=O)N(C)C)CC(=O)N(c3ccc(Cl)cc3)[C@@H]2c2ccc(OC)cc2)cc1	none (no result: Jurkat NFkB inh, GalR3 antagonist, Gli-Sufu block, 697 NFkB inh)
Oc1ccccc1-c1cc(-c2ccc3c(c2)OCCO3)n[nH]1	none | 697 NFkB conf inactive
COc1ccc(CNC(=O)C(=O)NCCCn2ccnc2)cc1	697 NFkB inh 38 | 697 NFkB conf inactive
CC1=CC(=O)C(C(C)C)=C/C1=N/OC(=O)c1cccc([N+](=O)[O-])c1	none
CCc1ccc2nc(Nc3nc(COC)cc(=O)[nH]3)nc(C)c2c1	697 NFkB inh 42 | 697 NFkB conf 38
O=C(CCl)Nc1ccccc1Sc1ccccc1	697 NFkB inh 41 | 697 NFkB conf 34
CC(=O)Nc1ccc(NS(=O)(=O)c2ccc(-c3cnc(C4CC4)o3)cc2)cc1	none
CN(C)c1cccc(-c2cnc(N3CCC(C(N)=O)CC3)s2)c1	none (no result: Jurkat NFkB inh, GalR3 antagonist, Gli-Sufu block, 697 NFkB inh)
CCOc1ccccc1C(=O)OCC(=O)Nc1cccc(S(=O)(=O)N2CCCC2)c1	none
O=C(O)CCSc1nc2ccccc2s1	697 NFkB inh 40 | 697 NFkB conf 35
CCCCOc1cccc(C(=O)NCCc2ccccc2-c2ccccc2CCC(=O)NCc2ccccc2)c1	none (no result: Jurkat NFkB inh, GalR3 antagonist, Gli-Sufu block, 697 NFkB inh)
CCC(C)N1C(=O)/C(=C/c2c(NCCCOC(C)C)nc3c(C)cccn3c2=O)SC1=S (stereo not given)	697 NFkB inh 38 | 697 NFkB conf 34
O=C(Nc1ccc(C(F)(F)F)cc1)c1csc(-c2ccncc2)n1	none
O=C(NCCCN1CCOCC1)c1cc(-c2ccc(Br)cc2)on1	697 NFkB inh 63 (no result: Gli-Sufu block) | 697 NFkB conf 38
O=C(N/N=C/c1ccc(Cl)cc1Cl)c1ccc(-n2cnnn2)cc1	697 NFkB inh 39 | 697 NFkB conf 35
Cc1ccccc1NC(=O)/C(C#N)=C\c1cc(C)n(-c2ccc(C(=O)O)cc2)c1C	697 NFkB inh 40 | 697 NFkB conf inactive
O=C(OCCN1CCN(C2CN(Cc3cn(Cc4cccc(F)c4)nn3)S(=O)(=O)C2)CC1)c1cc2ccccc2o1 (stereo not given)	none (no result: Jurkat NFkB inh, GalR3 antagonist, Gli-Sufu block, 697 NFkB inh)
C#CC[N+]1(CC#Cc2ccccc2)CCCCC1	none
O=C(Cn1cc(C(=O)C(F)(F)F)c2ccccc21)Nc1ccccc1F	none
CCCCCc1c(C)nc(Nc2nc(C)c3cc(OC)ccc3n2)[nH]c1=O	697 NFkB inh 39 | 697 NFkB conf inactive
COc1ccc(NC(=O)C2CCCN2C(=O)OCc2ccccc2)c(OC)c1 (stereo not given)	697 NFkB inh 36 | 697 NFkB conf inactive
CCCCCN1CCCCC(NC(=O)c2ccccc2C)C1=O (stereo not given)	none (no result: Jurkat NFkB inh, GalR3 antagonist, Gli-Sufu block, 697 NFkB inh)
Cc1cc(C)nc(Sc2ccc([N+](=O)[O-])cc2[N+](=O)[O-])n1	697 NFkB inh 41 | 697 NFkB conf 29
